# What was measured:
# Experiment in all cases: DAPPL (digital affinity profiling via proximity ligation, sequencing); 10 mM Tris-HCl pH 7.5, 50 mM NaCl, 1 mM DTT, 4% glycerol, room temperature, 30 min; GST-TFs on glutathione beads, 16-mer random dsDNA library, 0.1% formaldehyde crosslink after washing; high values mean tight binding
# FEV = biological target: T1, FEV (Homo sapiens, UniProt Q99581 1-238); conditions: protein: recombinant; tags: N-terminal GST; dsDNA, one strand shown
# T1 sequence: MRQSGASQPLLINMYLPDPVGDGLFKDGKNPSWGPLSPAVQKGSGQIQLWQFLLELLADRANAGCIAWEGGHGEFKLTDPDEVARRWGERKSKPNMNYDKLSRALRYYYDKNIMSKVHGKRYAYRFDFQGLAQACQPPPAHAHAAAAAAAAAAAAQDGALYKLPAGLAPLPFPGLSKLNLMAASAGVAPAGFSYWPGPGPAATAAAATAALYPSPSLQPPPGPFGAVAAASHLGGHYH
# How it was run: (§1)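 The binding signal reported is, for every hexamer, its read frequency for a factor over its read frequency for the tag-only sample. Reads came from pools of yeast-expressed, GST-fused human transcription factors on glutathione beads, barcoded with DNA and mixed with that sample, which were incubated with 200 nmole of a random double-stranded 16-mer DNA library in Tris/NaCl/DTT/glycerol buffer at room temperature for 30 min. After washing, the pools were crosslinked with 0.1% formaldehyde, proximity-ligated with BsaI/T4 ligase for 1 h at 37 °C, PCR-amplified and sequenced on an Illumina NextSeq500.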
# ETV5 = ETV5 (Homo sapiens, UniProt P41161 1-510); conditions: protein: recombinant; tags: N-terminal GST; dsDNA, one strand shown
# How it was run: as §1
# HSF1 = HSF1 (Homo sapiens, UniProt Q00613 1-529); conditions: protein: recombinant; tags: N-terminal GST; chain copies: 3; dsDNA, one strand shown
# How it was run: as §1
# SPIC = biological target: T2, SPIC (Homo sapiens, UniProt Q8N5J4 1-248); conditions: protein: recombinant; tags: N-terminal GST; dsDNA, one strand shown
# T2 sequence: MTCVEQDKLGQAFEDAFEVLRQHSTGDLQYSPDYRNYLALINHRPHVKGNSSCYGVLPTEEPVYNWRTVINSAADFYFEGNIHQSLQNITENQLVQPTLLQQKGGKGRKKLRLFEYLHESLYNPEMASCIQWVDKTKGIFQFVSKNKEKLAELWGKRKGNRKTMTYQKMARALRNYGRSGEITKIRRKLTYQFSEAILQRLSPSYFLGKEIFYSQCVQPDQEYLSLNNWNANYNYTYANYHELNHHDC
# How it was run: as §1
# ELF4 = ELF4 (Homo sapiens, UniProt Q99607 1-663); conditions: protein: recombinant; tags: N-terminal GST; dsDNA, one strand shown
# How it was run: as §1
# ELK4 = biological target: T3, ELK4 (Homo sapiens, UniProt P28324-2 1-405); conditions: protein: recombinant; tags: N-terminal GST; dsDNA, one strand shown
# T3 sequence: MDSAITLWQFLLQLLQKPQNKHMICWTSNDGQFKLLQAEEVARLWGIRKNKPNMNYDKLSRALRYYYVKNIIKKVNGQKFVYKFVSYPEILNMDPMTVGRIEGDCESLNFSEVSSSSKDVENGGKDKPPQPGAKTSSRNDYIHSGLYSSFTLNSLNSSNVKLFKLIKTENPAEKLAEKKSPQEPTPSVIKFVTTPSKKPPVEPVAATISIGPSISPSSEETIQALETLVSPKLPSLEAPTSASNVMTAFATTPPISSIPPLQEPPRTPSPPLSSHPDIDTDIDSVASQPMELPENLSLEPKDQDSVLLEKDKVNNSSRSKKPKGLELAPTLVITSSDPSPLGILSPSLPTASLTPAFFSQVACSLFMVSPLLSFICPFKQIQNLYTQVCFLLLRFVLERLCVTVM
# How it was run: as §1
# ETV2 = biological target: T4, ETV2 (Homo sapiens, UniProt O00321 1-342); conditions: protein: recombinant; tags: N-terminal GST; dsDNA, one strand shown
# T4 sequence: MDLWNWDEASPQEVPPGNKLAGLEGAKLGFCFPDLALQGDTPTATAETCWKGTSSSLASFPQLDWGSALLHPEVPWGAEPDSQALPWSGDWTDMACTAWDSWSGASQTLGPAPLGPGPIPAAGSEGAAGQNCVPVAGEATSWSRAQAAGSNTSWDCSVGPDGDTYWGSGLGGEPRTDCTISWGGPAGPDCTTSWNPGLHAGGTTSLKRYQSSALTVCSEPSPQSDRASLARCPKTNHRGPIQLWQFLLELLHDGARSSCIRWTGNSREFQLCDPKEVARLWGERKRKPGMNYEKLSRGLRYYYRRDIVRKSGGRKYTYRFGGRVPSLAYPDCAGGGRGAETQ
# How it was run: as §1
# ELF3 = biological target: T5, ELF3 (Homo sapiens, UniProt P78545 1-371); conditions: protein: recombinant; tags: N-terminal GST; dsDNA, one strand shown
# T5 sequence: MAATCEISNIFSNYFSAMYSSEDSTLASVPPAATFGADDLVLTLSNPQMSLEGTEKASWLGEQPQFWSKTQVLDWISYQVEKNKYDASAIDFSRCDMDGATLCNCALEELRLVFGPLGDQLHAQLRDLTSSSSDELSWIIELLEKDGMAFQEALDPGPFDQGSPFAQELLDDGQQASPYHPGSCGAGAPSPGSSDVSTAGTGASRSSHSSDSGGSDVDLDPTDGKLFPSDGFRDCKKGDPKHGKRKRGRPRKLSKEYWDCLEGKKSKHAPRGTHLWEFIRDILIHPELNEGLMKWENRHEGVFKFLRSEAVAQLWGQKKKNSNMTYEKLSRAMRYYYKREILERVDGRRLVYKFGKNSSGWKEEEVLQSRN
# How it was run: as §1
# CRX = CRX (Homo sapiens, UniProt O43186 1-299); conditions: protein: recombinant; tags: N-terminal GST; dsDNA, one strand shown
# How it was run: as §1
# ETV1 = ETV1 (Homo sapiens, UniProt P50549 1-477); conditions: protein: recombinant; tags: N-terminal GST; dsDNA, one strand shown
# How it was run: as §1
# ERF = biological target: T6, ERF (Homo sapiens, UniProt P50548 1-548); conditions: protein: recombinant; tags: N-terminal GST; dsDNA, one strand shown
# T6 sequence: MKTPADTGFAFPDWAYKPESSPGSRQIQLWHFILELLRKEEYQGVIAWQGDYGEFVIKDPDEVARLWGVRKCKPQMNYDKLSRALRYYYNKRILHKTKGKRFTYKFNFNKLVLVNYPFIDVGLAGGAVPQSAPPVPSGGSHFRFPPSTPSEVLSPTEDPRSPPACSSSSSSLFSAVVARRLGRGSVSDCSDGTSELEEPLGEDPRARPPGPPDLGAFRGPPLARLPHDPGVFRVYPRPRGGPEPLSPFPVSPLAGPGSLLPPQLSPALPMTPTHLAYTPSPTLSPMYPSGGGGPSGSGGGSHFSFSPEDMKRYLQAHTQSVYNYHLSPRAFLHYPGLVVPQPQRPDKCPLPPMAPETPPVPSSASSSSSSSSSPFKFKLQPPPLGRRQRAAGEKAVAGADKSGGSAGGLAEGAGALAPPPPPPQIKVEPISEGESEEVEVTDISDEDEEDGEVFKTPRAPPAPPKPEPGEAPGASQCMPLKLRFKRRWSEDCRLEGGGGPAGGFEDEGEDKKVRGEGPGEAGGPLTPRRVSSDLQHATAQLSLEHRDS
# How it was run: as §1
# ETV3L = biological target: T7, ETV3L (Homo sapiens, UniProt Q6ZN32 1-361); conditions: protein: recombinant; tags: N-terminal GST; dsDNA, one strand shown
# T7 sequence: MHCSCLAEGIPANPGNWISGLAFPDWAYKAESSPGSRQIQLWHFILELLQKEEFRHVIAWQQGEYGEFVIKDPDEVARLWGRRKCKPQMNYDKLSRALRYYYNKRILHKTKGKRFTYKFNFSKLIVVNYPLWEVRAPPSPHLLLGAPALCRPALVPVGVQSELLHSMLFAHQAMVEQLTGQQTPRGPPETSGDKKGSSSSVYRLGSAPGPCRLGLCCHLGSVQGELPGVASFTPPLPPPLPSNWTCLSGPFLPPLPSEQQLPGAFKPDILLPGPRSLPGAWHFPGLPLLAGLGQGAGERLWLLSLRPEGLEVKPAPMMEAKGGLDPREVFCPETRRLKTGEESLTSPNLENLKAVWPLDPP
# How it was run: as §1
# ETS2 = biological target: T8, ETS2 (Homo sapiens, UniProt P15036 1-469); conditions: protein: recombinant; tags: N-terminal GST; dsDNA, one strand shown
# T8 sequence: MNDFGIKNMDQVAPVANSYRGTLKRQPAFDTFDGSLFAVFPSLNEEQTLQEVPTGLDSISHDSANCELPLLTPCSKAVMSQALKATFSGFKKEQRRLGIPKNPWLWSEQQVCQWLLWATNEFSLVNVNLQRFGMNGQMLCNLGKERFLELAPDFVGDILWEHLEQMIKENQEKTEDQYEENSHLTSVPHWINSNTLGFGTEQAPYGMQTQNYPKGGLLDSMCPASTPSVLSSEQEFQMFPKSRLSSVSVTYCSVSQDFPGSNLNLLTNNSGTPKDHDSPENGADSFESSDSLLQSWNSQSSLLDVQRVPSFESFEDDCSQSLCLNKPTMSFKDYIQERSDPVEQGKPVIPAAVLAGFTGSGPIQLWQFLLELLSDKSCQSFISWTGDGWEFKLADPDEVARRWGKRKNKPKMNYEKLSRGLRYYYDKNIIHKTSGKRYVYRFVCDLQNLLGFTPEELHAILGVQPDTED
# How it was run: as §1
# SPDEF = biological target: T9, SPDEF (Homo sapiens, UniProt O95238 1-335); conditions: protein: recombinant; tags: N-terminal GST; dsDNA, one strand shown
# T9 sequence: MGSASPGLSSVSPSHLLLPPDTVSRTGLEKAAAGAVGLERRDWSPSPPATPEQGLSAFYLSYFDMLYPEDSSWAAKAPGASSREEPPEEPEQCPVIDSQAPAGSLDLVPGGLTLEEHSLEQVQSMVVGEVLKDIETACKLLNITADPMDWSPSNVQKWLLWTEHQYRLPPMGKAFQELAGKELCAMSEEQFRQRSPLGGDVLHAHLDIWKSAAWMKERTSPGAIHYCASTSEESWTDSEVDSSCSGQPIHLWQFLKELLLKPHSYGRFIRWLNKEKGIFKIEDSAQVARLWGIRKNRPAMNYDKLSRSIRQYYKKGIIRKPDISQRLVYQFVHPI
# How it was run: as §1
# ETV7 = biological target: T10, ETV7 (Homo sapiens, UniProt Q9Y603 1-341); conditions: protein: recombinant; tags: N-terminal GST; dsDNA, one strand shown
# T10 sequence: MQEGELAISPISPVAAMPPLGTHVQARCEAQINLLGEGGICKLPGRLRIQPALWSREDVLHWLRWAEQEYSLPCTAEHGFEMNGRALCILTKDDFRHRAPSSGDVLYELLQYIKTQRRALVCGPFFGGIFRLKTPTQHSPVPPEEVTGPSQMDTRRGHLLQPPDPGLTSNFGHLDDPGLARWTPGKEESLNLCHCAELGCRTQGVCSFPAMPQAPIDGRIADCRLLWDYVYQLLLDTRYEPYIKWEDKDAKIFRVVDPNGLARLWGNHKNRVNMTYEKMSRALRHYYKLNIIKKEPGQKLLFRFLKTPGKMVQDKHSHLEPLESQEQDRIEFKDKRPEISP
# How it was run: as §1
# ELF5 = biological target: T11, ELF5 (Homo sapiens, UniProt Q9UKW6-2 1-255); conditions: protein: recombinant; tags: N-terminal GST; dsDNA, one strand shown
# T11 sequence: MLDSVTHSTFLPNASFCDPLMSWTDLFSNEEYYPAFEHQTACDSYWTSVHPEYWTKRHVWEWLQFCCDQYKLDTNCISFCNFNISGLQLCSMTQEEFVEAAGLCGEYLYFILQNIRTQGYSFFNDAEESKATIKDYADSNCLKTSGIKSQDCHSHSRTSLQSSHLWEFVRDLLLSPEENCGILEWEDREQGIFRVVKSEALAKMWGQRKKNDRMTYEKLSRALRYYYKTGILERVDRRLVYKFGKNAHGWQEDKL
# How it was run: as §1
# ETV3 = biological target: T12, ETV3 (Homo sapiens, UniProt P41162-2 1-143); conditions: protein: recombinant; tags: N-terminal GST; dsDNA, one strand shown
# T12 sequence: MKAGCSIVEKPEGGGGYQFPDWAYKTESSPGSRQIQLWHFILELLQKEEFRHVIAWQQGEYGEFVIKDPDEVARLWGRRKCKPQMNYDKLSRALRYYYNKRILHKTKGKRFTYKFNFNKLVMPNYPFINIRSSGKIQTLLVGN
# How it was run: as §1
# ETV6 = ETV6 (Homo sapiens, UniProt P41212 1-452); conditions: protein: recombinant; tags: N-terminal GST; dsDNA, one strand shown
# How it was run: as §1
# ETV5, sequence (P41161 whole entry): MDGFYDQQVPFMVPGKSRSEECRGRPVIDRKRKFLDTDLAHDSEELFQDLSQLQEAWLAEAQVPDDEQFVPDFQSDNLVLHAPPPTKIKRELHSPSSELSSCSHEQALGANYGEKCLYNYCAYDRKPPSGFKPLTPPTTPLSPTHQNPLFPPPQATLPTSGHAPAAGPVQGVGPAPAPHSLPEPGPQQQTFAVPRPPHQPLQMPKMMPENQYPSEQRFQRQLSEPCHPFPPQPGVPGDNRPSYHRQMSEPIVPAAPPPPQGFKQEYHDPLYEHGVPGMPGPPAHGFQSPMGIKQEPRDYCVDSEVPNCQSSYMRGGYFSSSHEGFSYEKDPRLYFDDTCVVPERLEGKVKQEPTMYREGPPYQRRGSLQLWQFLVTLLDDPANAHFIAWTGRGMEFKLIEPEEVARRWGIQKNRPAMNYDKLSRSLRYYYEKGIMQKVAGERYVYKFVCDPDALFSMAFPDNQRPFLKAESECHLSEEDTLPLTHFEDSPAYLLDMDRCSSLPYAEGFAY
# ETV6, sequence (P41212 whole entry): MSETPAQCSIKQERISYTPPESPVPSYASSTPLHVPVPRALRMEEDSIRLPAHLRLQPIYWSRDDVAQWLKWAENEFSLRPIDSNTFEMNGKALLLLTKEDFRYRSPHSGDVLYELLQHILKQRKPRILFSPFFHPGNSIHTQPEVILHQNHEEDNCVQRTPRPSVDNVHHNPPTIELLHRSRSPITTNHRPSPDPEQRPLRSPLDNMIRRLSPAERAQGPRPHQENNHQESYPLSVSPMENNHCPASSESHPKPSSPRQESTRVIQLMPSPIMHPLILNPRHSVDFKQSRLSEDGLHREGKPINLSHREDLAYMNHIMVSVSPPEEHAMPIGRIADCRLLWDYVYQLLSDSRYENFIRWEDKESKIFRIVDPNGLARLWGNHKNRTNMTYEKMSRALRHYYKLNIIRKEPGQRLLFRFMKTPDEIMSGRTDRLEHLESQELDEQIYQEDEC
# CRX, sequence (O43186 whole entry): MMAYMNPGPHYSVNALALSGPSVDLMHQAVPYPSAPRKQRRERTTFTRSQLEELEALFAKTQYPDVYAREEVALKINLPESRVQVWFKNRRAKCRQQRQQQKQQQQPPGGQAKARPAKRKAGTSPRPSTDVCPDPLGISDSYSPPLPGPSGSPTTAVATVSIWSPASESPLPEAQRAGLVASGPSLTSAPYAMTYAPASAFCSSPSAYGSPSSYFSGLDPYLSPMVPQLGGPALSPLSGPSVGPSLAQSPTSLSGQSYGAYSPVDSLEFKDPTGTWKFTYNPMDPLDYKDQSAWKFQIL
# HSF1, sequence (Q00613 whole entry): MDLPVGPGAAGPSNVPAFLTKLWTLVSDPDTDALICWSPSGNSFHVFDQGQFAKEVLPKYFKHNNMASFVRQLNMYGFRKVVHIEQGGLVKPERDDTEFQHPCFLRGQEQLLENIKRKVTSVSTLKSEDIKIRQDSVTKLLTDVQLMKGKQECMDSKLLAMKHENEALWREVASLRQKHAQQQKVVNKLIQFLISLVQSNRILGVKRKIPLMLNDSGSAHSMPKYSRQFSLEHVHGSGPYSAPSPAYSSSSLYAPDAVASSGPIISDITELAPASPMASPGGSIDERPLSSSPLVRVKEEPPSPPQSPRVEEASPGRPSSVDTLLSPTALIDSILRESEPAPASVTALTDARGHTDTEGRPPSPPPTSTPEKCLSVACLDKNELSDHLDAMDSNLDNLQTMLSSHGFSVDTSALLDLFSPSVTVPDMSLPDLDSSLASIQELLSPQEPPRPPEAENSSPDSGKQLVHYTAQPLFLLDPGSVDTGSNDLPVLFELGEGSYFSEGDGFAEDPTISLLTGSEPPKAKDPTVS
# ETV1, sequence (P50549 whole entry): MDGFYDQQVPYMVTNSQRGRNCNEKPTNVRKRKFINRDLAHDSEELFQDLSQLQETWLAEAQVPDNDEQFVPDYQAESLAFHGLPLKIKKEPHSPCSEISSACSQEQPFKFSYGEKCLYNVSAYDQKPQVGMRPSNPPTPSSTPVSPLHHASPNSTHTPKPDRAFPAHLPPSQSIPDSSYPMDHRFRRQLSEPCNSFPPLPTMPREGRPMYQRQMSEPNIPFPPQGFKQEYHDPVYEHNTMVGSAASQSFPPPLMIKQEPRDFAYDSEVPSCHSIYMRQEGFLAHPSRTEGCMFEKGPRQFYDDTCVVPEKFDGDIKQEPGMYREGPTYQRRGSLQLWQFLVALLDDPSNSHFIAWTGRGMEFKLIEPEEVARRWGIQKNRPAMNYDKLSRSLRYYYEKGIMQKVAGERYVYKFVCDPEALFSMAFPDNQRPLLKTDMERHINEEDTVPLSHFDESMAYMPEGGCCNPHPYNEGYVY
# ELF4, sequence (Q99607 whole entry): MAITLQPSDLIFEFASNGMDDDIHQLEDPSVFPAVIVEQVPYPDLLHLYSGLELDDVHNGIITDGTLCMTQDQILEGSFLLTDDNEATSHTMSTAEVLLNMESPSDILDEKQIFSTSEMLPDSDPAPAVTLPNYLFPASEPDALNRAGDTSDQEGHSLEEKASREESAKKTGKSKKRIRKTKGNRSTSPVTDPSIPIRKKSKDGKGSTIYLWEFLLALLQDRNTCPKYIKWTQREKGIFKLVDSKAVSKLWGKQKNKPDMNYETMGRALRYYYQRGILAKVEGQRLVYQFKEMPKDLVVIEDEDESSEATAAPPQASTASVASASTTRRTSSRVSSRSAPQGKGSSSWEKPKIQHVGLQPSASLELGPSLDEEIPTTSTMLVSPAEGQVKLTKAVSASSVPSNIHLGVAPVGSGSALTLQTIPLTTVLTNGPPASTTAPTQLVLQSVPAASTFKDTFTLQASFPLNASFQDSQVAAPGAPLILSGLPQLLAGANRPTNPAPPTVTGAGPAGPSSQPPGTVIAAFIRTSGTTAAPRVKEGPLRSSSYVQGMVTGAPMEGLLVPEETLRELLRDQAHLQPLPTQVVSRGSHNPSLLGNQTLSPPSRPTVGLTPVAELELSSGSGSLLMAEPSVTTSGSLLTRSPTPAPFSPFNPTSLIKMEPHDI
sequence,measurement,setting,value
CTTAGT,binding signal,FEV,"1.13 fold enrichment (6-mer frequency, TF over GST control)"
same,binding signal,ETV5,"1.3 fold enrichment (6-mer frequency, TF over GST control)"
same,binding signal,HSF1,"1.49 fold enrichment (6-mer frequency, TF over GST control)"
same,binding signal,SPIC,"1.09 fold enrichment (6-mer frequency, TF over GST control)"
same,binding signal,ELF4,"1.26 fold enrichment (6-mer frequency, TF over GST control)"
same,binding signal,ELK4,"1.12 fold enrichment (6-mer frequency, TF over GST control)"
same,binding signal,ETV2,"1.06 fold enrichment (6-mer frequency, TF over GST control)"
same,binding signal,ELF3,"1.18 fold enrichment (6-mer frequency, TF over GST control)"
same,binding signal,CRX,"1.98 fold enrichment (6-mer frequency, TF over GST control)"
same,binding signal,ETV1,"1.17 fold enrichment (6-mer frequency, TF over GST control)"
same,binding signal,ERF,"1.29 fold enrichment (6-mer frequency, TF over GST control)"
same,binding signal,ETV3L,"1.18 fold enrichment (6-mer frequency, TF over GST control)"
same,binding signal,ETS2,"1.15 fold enrichment (6-mer frequency, TF over GST control)"
same,binding signal,SPDEF,"1.2 fold enrichment (6-mer frequency, TF over GST control)"
same,binding signal,ETV7,"1.07 fold enrichment (6-mer frequency, TF over GST control)"
same,binding signal,ELF5,"1.13 fold enrichment (6-mer frequency, TF over GST control)"
same,binding signal,ETV3,"1.31 fold enrichment (6-mer frequency, TF over GST control)"
same,binding signal,ETV6,"1.24 fold enrichment (6-mer frequency, TF over GST control)"

# — publication PMC7862700, “An all-to-all approach to the identification of sequence-specific readers for epigenetic DNA modifications on cytosine”
